Source: PubChem BioAssay (NCATS)
Inconclusive results are not listed. The source made the active and inactive calls. Calls come from the whole dose curve; as a rule, active = well fitted inhibition curve with a large enough effect; inconclusive = small, poorly fitted or top-dose-only effect; inactive = flat fitted curve, though single readings scatter.

Key:
[1] = qHTS profiling for inhibitors of Plasmodium falciparum proliferation (AID 504749);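 note: 0% = DMSO vehicle and full inhibition = artemisinin control; nearly all actives have a fitted effect of over 60% in size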; details: P. falciparum in erythrocytes, SYBR Green DNA, 72 h
Method in brief: (§1)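 Three-day growth assay of blood-stage parasites in erythrocytes (0.3% parasitemia, 2.5% hematocrit) at 37 C, 5% CO2, quantified by SYBR Green DNA staining after overnight detergent lysis.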

[2] = system: 3D7; experiment: as above; details: P. falciparum in erythrocytes, SYBR Green DNA, 72 h; series mostly up to 28.7 µM
Method in brief: as §1

[3] = system: 7G8; experiment: as above; details: P. falciparum in erythrocytes, SYBR Green DNA, 72 h; series mostly up to 28.7 µM
Method in brief: as §1

[4] = system: AA1029; experiment: as above; details: P. falciparum in erythrocytes, SYBR Green DNA, 72 h; series mostly up to 28.7 µM
Method in brief: as §1

[5] = system: AS120; experiment: as above; details: P. falciparum in erythrocytes, SYBR Green DNA, 72 h; series mostly up to 28.7 µM
Method in brief: as §1

[6] = system: ATS189; experiment: as above; details: P. falciparum in erythrocytes, SYBR Green DNA, 72 h; series mostly up to 28.7 µM
Method in brief: as §1

[7] = system: ATS95; experiment: as above; details: P. falciparum in erythrocytes, SYBR Green DNA, 72 h; series mostly up to 28.7 µM
Method in brief: as §1

[8] = system: C2A; experiment: as above; details: P. falciparum in erythrocytes, SYBR Green DNA, 72 h; series mostly up to 28.7 µM
Method in brief: as §1

[9] = system: CP185; experiment: as above; details: P. falciparum in erythrocytes, SYBR Green DNA, 72 h; series mostly up to 28.7 µM
Method in brief: as §1

[10] = system: CP191; experiment: as above; details: P. falciparum in erythrocytes, SYBR Green DNA, 72 h; series mostly up to 28.7 µM
Method in brief: as §1

[11] = system: CP192; experiment: as above; details: P. falciparum in erythrocytes, SYBR Green DNA, 72 h; series mostly up to 28.7 µM
Method in brief: as §1

[12] = system: CP194; experiment: as above; details: P. falciparum in erythrocytes, SYBR Green DNA, 72 h; series mostly up to 28.7 µM
Method in brief: as §1

[13] = system: CP201; experiment: as above; details: P. falciparum in erythrocytes, SYBR Green DNA, 72 h; series mostly up to 28.7 µM
Method in brief: as §1

[14] = system: CP203; experiment: as above; details: P. falciparum in erythrocytes, SYBR Green DNA, 72 h; series mostly up to 28.7 µM
Method in brief: as §1

[15] = system: CP211; experiment: as above; details: P. falciparum in erythrocytes, SYBR Green DNA, 72 h; series mostly up to 28.7 µM
Method in brief: as §1

[16] = system: CP215; experiment: as above; details: P. falciparum in erythrocytes, SYBR Green DNA, 72 h; series mostly up to 28.7 µM
Method in brief: as §1

[17] = system: CP217; experiment: as above; details: P. falciparum in erythrocytes, SYBR Green DNA, 72 h; series mostly up to 28.7 µM
Method in brief: as §1

[18] = system: CP237; experiment: as above; details: P. falciparum in erythrocytes, SYBR Green DNA, 72 h; series mostly up to 28.7 µM
Method in brief: as §1

[19] = system: CP238; experiment: as above; details: P. falciparum in erythrocytes, SYBR Green DNA, 72 h; series mostly up to 28.7 µM
Method in brief: as §1

[20] = system: CP247; experiment: as above; details: P. falciparum in erythrocytes, SYBR Green DNA, 72 h; series mostly up to 28.7 µM
Method in brief: as §1

[21] = at 28.7 µM (top of the series), parasite line A
[22] = at 28.7 µM (top of the series), parasite line B
[23] = at 12.8 µM (top of the series), parasite line A
[24] = at 12.8 µM (top of the series), parasite line B

Nc1ccc(C(=O)O)cc1
inactive: activity, negative = inhibition [1, 21] -7.02% | activity, negative = inhibition [1, 22] 4.76% | Potency [2] | Potency [3] | Potency [4] | Potency [5] | Potency [6] | Potency [7] | Potency [8] | Potency [9] | Potency [10] | Potency [11] | Potency [12] | Potency [13] | Potency [14] | Potency [15] | Potency [16] | Potency [17] | Potency [18] | Potency [19] | Potency [20]

CCCCCCc1ccc(O)cc1O
inactive: activity, negative = inhibition [1, 21] 6.34% | activity, negative = inhibition [1, 22] 12.1% | Potency [2] | Potency [3] | Potency [4] | Potency [5] | Potency [6] | Potency [7] | Potency [8] | Potency [9] | Potency [10] | Potency [11] | Potency [12] | Potency [13] | Potency [14] | Potency [15] | Potency [16] | Potency [17] | Potency [18] | Potency [19] | Potency [20]

CC(C)COC(=O)OCN1C(=O)CN(CCN2CC(=O)N(COC(=O)OCC(C)C)C(=O)C2)CC1=O
inactive: activity, negative = inhibition [1, 21] 4.43% | activity, negative = inhibition [1, 22] 8.61% | Potency [2] | Potency [3] | Potency [4] | Potency [5] | Potency [6] | Potency [7] | Potency [8] | Potency [9] | Potency [10] | Potency [11] | Potency [12] | Potency [13] | Potency [14] | Potency [15] | Potency [16] | Potency [17] | Potency [18] | Potency [19] | Potency [20]

COc1c2occc2c(OC)c2c(=O)cc(C)oc12
inactive: activity, negative = inhibition [1, 23] 5.55% | activity, negative = inhibition [1, 24] 4.52% | Potency [2] | Potency [3] | Potency [4] | Potency [5] | Potency [6] | Potency [7] | Potency [8] | Potency [9] | Potency [10] | Potency [11] | Potency [12] | Potency [13] | Potency [14] | Potency [15] | Potency [16] | Potency [17] | Potency [18] | Potency [19] | Potency [20]

O=C1c2ccccc2C(=O)C1c1ccccc1
inactive: activity, negative = inhibition [1, 23] 17.2% | activity, negative = inhibition [1, 24] 11.5% | Potency [2] | Potency [3] | Potency [4] | Potency [5] | Potency [6] | Potency [7] | Potency [8] | Potency [9] | Potency [10] | Potency [11] | Potency [12] | Potency [13] | Potency [14] | Potency [15] | Potency [16] | Potency [17] | Potency [18] | Potency [19] | Potency [20]
